Test results taken from PubChem BioAssay AID1863 (Southern Research Specialized Biocontainment Screening …, 2009).
Several values for one entry are separate records, joined by “and”; a condition that tells them apart may be missing. Equal entries are not always repeated. In all, about 300,000 compounds went through this assay and about 480 (0.16%) were called active. Only a sample is shown. Entries with a potency or affinity are not part of this list. Values without a mark were called inactive.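 The calls were made as follows: active = inhibition over 29.93%, a cutoff 3 SD above the screen mean, later confirmed by dose response; inconclusive = inhibition over 29.93% but no dose response follow-up; inactive = inhibition at most 29.93% or unconfirmed.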

Experiment: inhibitors of PhoP regulon expression, primary screen, Salmonella Typhimurium, GFP reporter (AID 1863);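 also: 0% = low Mg2+ inducing control and 100% = high Mg2+ repressing control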
Conditions: S. Typhimurium PhoP-regulated promoter GFP reporter, 4 h; at 50 µM; active compounds read high

| Structure (SMILES) | inhibition |
| --- | --- |
| CCCCCCCCCCCCCCCC[n+]1ccc(C(N)=O)cc1 | 20.5% |
| NC(=O)C[n+]1ccc(/C=N/O)cc1 | -4.29% |
| CCS(=O)(=O)N1CCCC(C(=O)NCCCOC)C1 (centres undefined) | -8.48% |
| CC1(N(O)/C=C2\C=CC=CC2=O)CCCCC1=O (centres undefined) | -4.1% |
| COC(=O)CCC(=O)Nc1ccccc1C(N)=O | 15.3% |
| COc1ccc(O)c(/C=N/NC(=S)Nc2cccc(S(=O)(=O)N(C)C)c2)c1 | 22.2% |
| CN(C)S(=O)(=O)c1cccc(NC(=S)N/N=C/c2ccc(O)c(O)c2O)c1 | -0.51% |
| Cc1ccc(Nc2nc(N)c([N+](=O)[O-])c(NCc3ccccc3)n2)cc1 | -2.58% |
| Nc1ccc2c(c1)C(=O)c1ccccc1C2=O | 8.76% |
| O=C1C(=O)c2ccc(-c3ccccc3)cc2-c2ccccc21 | -10.4% |
| CC(=O)Nc1ccc(S(=O)(=O)N2C(C)CCCC2C)cc1 (centres undefined) | 11.1% |
| COc1ccc(/C=N/NC(=O)Cn2nnc3ccccc32)cc1OC | -6.81% |
| COc1cc(/C=N/NC(=O)Cn2nnc3ccccc32)ccc1O | -5.12% |
| COCCNC(=O)C1CCC(Cn2c(=S)[nH]c3ccccc3c2=O)CC1 (centres undefined) | 4.17% |
| Cc1ccc2oc(=O)c(/C=C(\O)C(C)(C)C)nc2c1 | -0.34% |
| CC(C)(C)/C(O)=C/c1nc2ccccc2oc1=O | -5.43% |
| CC(=O)Nc1ccc(CN(C)CC2CCCN(CCc3cccc(C(F)(F)F)c3)C2)cc1 (centres undefined) | 8.69% |
| COc1ccccc1N=CC=C1OC(C)(C)C(C)(C)O1 | -3.09% |
| CCC[C@@H](CNC)NC[C@H](Cc1ccccc1)NCCCCc1ccccc1 | 3.18% |
| CNC[C@@H](C)NC[C@@H](Cc1ccccc1)NCCc1ccccc1 | 9.81% |
| CC(Cc1cccc(C(F)(F)F)c1)NCCOC(=O)c1ccccc1 (centres undefined) | -9.48% and -7.52% |
| CCC[C@H](CN[C@@H](CNC)[C@H](C)CC)NCCc1cc(C(F)(F)F)cc(C(F)(F)F)c1 | 19.5% |
| Cc1ccccc1-c1noc(CCC(=O)NCC2CCCO2)n1 (centres undefined) | 6.26% |
| O=C1OCCC/C1=C\c1ccc2c(c1)OCO2 | 1.4% |
| O=C(Cc1nc2ccccc2[nH]1)c1cccc([N+](=O)[O-])c1 | -11.1% |

| Structure (SMILES) | inhibition |
| --- | --- |
| CCC(=O)N1C(=O)C2(Nc3ccccc3N2)c2ccccc21 | -1.88% |
| CC(C)(C)c1ccc(NC(=O)COC(=O)c2ccc(NS(=O)(=O)c3ccc(F)c(F)c3)cc2)cc1 | 1.23% |
| COc1cc(C)c(Cc2cnc(N)nc2N)cc1OC | -1.03% |
| COc1ccc(Cc2c(N)nc(N)nc2N)cc1 | 2.89% |
| CC(C)Oc1ccc(Cc2cnc(=S)[nH]c2N)cc1 | 5.16% |
| CCCOc1ccc(Cc2nc(N)nc(N)n2)cc1 | 20.1% |
| CCCCOc1ccc(CN(C)c2ncnc(N)n2)cc1 | -10.1% |
| Cc1cc(=O)[nH]c(Cc2ccc(OC(C)C)cc2)n1 | 10.3% |
| O=C(Nc1ccc(N2CCOCC2)c(Cl)c1)c1ccc(F)cc1 | -2.15% |
| S=C(NCC1CCCO1)c1ccc(Br)cc1 (centres undefined) | 2.88% |
| CCOC(=O)C1(C)/C(=N/Nc2ccccc2)C(=O)C(=O)N1c1ccccc1 (centres undefined) | -7.22% |
| CCCn1cnnc1CNC(=O)C1CCC(=O)N(CCCc2ccccc2)C1 (centres undefined) | 2.57% |
| CCOC(=O)c1cc(S(=O)(=O)NCC2CCN(Cc3cccc(C)c3)CC2)cn1C | 1.53% |
| O=C(Nc1ccnn1C1CCN(C(=O)c2c(F)cccc2F)CC1)C1CC1 | -1.51% |
| Cc1ncc(CN2CCCC(CCC(=O)NCc3ccc(F)c(F)c3)C2)s1 (centres undefined) | -2.44% |
| Cn1cnc([N+](=O)[O-])c1Oc1ccccc1 | 21.7% |
| Cn1cnc([N+](=O)[O-])c1Oc1ccc2ccccc2c1 | 16.2% |
| CCCCCCC(C)n1[nH]c(=O)cc1N (centres undefined) | 0.2% |
| Cc1ccc(-c2noc(CN3C(C)CCCC3C)n2)cc1 (centres undefined) | 3.05% |
| Cc1ccc(C(=O)NC2CCCCC2)cc1S(=O)(=O)N1CCCC1 | 4.45% |
| O=C(O)c1cc(S(=O)(=O)NC(CO)C(O)c2ccc([N+](=O)[O-])cc2)ccc1Br (centres undefined) | 8.08% |
| Cc1ccc(NC(=S)NC(CO)C(O)c2ccc([N+](=O)[O-])cc2)cc1 (centres undefined) | 8.17% |
| CS(=O)(=O)c1ccc(C(=O)NCc2ccccc2F)cc1 | -3.92% |
| CS(=O)(=O)c1ccc(C(=O)NC(Cc2ccccc2)c2ccccc2)cc1 (centres undefined) | 4.54% |
| Cc1cccc(CN2CCN(Cc3cccc(-n4cccn4)c3)CC2CCO)n1 (centres undefined) | -2.39% |

| Structure (SMILES) | inhibition |
| --- | --- |
| O=C1CCN(Cc2ccc(Cl)cc2)N1 | -4.83% |
| CC(=O)c1cccc(S(=O)(=O)Nc2ccc(N3CCOCC3)cc2)c1 | -4.4% |
| NCCCC[C@H]1CN=C(N)N1CCCCC1CCCCC1 | 11.9% |
| NC1=NC[C@H](c2ccccc2)N1CC1CCCCC1 | -3.43% |
| CCCCN1C(N)=NC[C@@H]1Cc1ccc(O)cc1 | 0.58% |
| NC1=NC[C@H](Cc2ccc(O)cc2)N1CC1CCCCC1 | 3.06% |
| CCCCN1C(N)=NC[C@@H]1c1ccccc1 | -3.32% |
| CCCCN1C(N)=NC[C@H]1Cc1ccc(O)cc1 | 5.24% |
| NC1=NC[C@@H](Cc2ccc(O)cc2)N1CC1CCCCC1 | -0.19% |
| NC1=NC[C@@H](Cc2ccc(O)cc2)N1CCC12CC3CC(CC(C3)C1)C2 | -0.89% |
| Cc1ccccc1OCC(=O)Nc1ccc(N2CCN(C)CC2)c(Cl)c1 | 5.97% |
| COC(=O)c1ccc(OCC(=O)c2ccc(C)c(C)c2)cc1 | -11.3% |
| CCOC(=O)c1c(-c2ccccc2)nc2cc(C)ccn12 | -0.32% |
| Nc1nonc1NN=C1CCCCC1 | 2.62% |
| COc1ccc(N(CC(=O)NC2CCCC2)C(=O)c2ccc(C)s2)cc1OC | -1.51% |
| Cc1ccc(S(=O)(=O)N/N=C/c2cccs2)cc1 | 1.58% |
| COc1ccc(OC)c(S(=O)(=O)CC(O)CS(=O)(=O)c2ccccc2)c1 (centres undefined) | -7.1% |
| O=C(CC1C(=O)NCCN1CCCc1ccccc1)NCCc1ccccc1F (centres undefined) | 5.1% |
| CN(C)C1=NC[C@H](Cc2ccccc2)N1CCCC1CCCC1 | -2.38% |
| NC1=NC[C@H](Cc2ccccc2)N1CC1CCCCC1 | -1.5% |
| Cc1nn(-c2ccccc2)c(N2CCCC2)c1/C=N/NC(=O)c1ccccc1O | -4.47% |
| O=C(Oc1ccc(/C=N/NC(=O)c2ccccc2O)cc1)c1ccccc1 | -2.42% |
| Cc1ccc(CCNC(=O)C2CCCN(S(=O)(=O)c3c(C)nn(C)c3C)C2)cc1 (centres undefined) | -2.59% |
| Cc1[nH]c2ccccc2c1C(=O)CSC(=S)N1CCCCC1 | -9.67% |
| O=C(Cc1nnc(NC(=O)Nc2ccccc2)s1)Nc1ccccc1 | 0.5% |

| Structure (SMILES) | inhibition |
| --- | --- |
| Cc1cccc(NC(=S)N2CCC(N(C)CC3CCCO3)CC2)c1 (centres undefined) | 2.69% |
| Cc1cc(C(C)(C)C)ccc1OCCCCN1CCCC1 | -7.85% |
| Cc1cc[n+](CC[n+]2ccc(C)cc2)cc1 | 6.23% |
| CCC(C)(C)c1ccc(OCCCC[n+]2cccc(C)c2)c(C(C)(C)CC)c1 | 25.6% |
| CCC(C)(C)c1ccc(OCC(=O)N(C)C)c(C(C)(C)CC)c1 | -2.72% |
| Cc1nc2c(ncn2-c2ccccc2)c(=O)n1NC(=O)CN1CCN(C)CC1 | 4.84% |
| COc1ccc(CNc2ncccc2[N+](=O)[O-])cc1 | 2.57% |
| COC(C(=O)Nc1ccc(Br)cc1F)c1ccccc1 (centres undefined) | 4.52% |
| COc1ccc2[nH]cc(/C=N/NS(=O)(=O)c3ccc(C)cc3)c2c1 | -5.48% |
| NC(=S)N/N=C/c1c[nH]c2ccc(OCc3ccccc3)cc12 | 1.88% |
| COc1ccccc1OCC(O)Cn1c(=N)n(Cc2ccccc2)c2ccccc21 (centres undefined) | -0.92% |
| N=c1n(Cc2ccc(Cl)cc2)c2ccccc2n1CC(O)COc1ccccc1 (centres undefined) | 3.85% |
| O=C(NC1CCCCC1)C1COc2ccccc2O1 (centres undefined) | 1.35% |
| CCCC(=O)Nc1ccc(C(=O)N/N=C/c2ccc([N+](=O)[O-])o2)cc1 | -16.6% |
| Cc1scc(C(=O)N/N=C/c2ccco2)c1C | 0.79% |
| O=C(N/N=C/C=C/c1ccccc1[N+](=O)[O-])c1cccs1 | -10.8% |
| Cc1cc(C(=O)N/N=C/c2ccc([N+](=O)[O-])o2)c(C)o1 | -2.92% |
| O=C(N/N=C/C=C/c1ccc([N+](=O)[O-])cc1)c1cccs1 | -4.65% |
| O=C(N/N=C/c1ccc([N+](=O)[O-])o1)c1ccncc1 | 3.52% |
| OC1CCN(Cc2ccc(OCc3ccccc3)cc2)CC1 | 2.08% |
| O=S(=O)(c1ccc(Br)cc1)N1CCN=C1SCc1cccc(F)c1 | -2.02% |
| Cc1c(C(=O)N(Cc2cccc(Br)c2)C2CCS(=O)(=O)C2)oc2ccc(F)cc12 (centres undefined) | 3.11% |
| O=C(ONC1=NCCCCC1)c1ccc(Cl)cc1 | -13.6% |
| Cc1nn(C)c(=O)n1-c1ccccc1 | 0.59% |
